27 compounds from PubChem BioAssay AID1851 (National Center for Advancing Translational Sciences (NCATS), 2009) can be followed below.

The structures appear in SMILES notation. “And” between values parts separate entries of the source, which are not always exact repeats. Equal values may be shown once. About 5,700 (36%) of roughly 16,000 compounds were called active. Not shown: some 24% with an inconclusive outcome. The call rests on the fitted dose curve; in most records, active means well fitted curve in the direction sought with a large enough effect; inconclusive means small, poorly fitted or top-dose-only effect, or effect the other way; inactive means no such curve, though single readings can be large or run the other way. The list shows a part of the results. More than one record can exist for a structure, and the calls need not agree.
On the % scale 0 is the no-effect control and ±100 the full control effect.

For the experiment, the target named is Cytochrome P450 1A2 (Homo sapiens) (UniProt P05177). The experiment is described as follows: Cytochrome panel assay with activity outcomes. To be noted: recombinant CYP, pro-luciferin dealkylation, luminescence, p450-cyp1a2; series mostly up to 57.1 µM; activity, negative = inhibition: at the top concentration.
Sequence of Cytochrome P450 1A2 (Homo sapiens) (P05177 whole entry, looked up): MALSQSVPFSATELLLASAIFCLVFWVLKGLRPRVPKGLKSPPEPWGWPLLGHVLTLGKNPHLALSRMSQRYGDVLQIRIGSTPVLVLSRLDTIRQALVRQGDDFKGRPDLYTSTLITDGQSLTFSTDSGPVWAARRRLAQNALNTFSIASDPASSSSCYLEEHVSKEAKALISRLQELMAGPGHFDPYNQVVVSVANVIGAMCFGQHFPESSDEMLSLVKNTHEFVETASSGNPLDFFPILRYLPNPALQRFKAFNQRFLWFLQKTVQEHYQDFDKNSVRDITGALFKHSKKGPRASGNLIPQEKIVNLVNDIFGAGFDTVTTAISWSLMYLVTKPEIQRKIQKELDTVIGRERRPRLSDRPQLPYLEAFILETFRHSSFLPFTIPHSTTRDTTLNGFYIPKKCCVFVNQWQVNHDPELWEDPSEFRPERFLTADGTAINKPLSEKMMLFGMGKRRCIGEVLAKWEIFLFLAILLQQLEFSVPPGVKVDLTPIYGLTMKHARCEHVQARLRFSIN
With `COc1cccc(Nc2ncc3nc(CCc4ccccc4)c(=O)n(CCC#N)c3n2)c1`, the “activity, negative = inhibition” value is -9.26% (inactive). In the case of `N#Cc1cc2nc(O)c(O)nc2cc1[N+](=O)[O-]`, the AC50 (usually the concentration at which the activity in the assay is half-maximal) was “inactive and 39.8 µM (active)”. `COc1cccc(-c2cncnc2NC2CCNCC2)c1`: the “activity, negative = inhibition” value is -19.7% (inactive). Same read-out and setting: in the case of `Cc1ccc(CS(=O)(=O)CCC(=O)NCCCN2CCCC2=O)cc1` it was -15.9% (inactive). For the compound `O=C(CSc1nc2ccc([N+](=O)[O-])cc2s1)c1ccc2ccccc2c1`, the AC50 is 3160 nM (active). The same measure, in the same setting: in the case of `Cc1cccc(-c2n[nH]c([N+](=O)[O-])n2)c1` it was 14100 nM (active). For `CC1(C)S[C@@H]2[C@H](NC(=O)[C@H](C(=O)O)c3ccsc3)C(=O)N2[C@H]1C(=O)O`, the activity, negative = inhibition is -3.26% [at 25.6 µM] (inactive).

On to `NS(=O)(=O)c1ccc(N=Nc2ccc(O)c(C(=O)O)c2)cc1`, for which the activity, negative = inhibition is -20.9% [at 11.4 µM] (inactive).

As for `O=S(=O)(c1ccccc1)N1CCC2(CCN(C(c3ccccc3)c3ccccc3)CC2)CC1`, the “activity, negative = inhibition” value was -19.9% (inactive). Still for that read-out and setting: in the case of `CCC(C)NCc1ccc(C(=O)OC)o1` (configuration not stated) it was -12.7% (inactive).

With `Clc1ccc(CN2CCCN(Cc3ccc(Cl)cc3)C2c2cc3ccccc3c3ccccc23)cc1`, the AC50 is 794 nM (active). Take `CN(C)c1ccccc1CN1CCCN(Cc2ccccc2N(C)C)C1c1ccncc1`: the activity, negative = inhibition is 3.06% [at 11.4 µM] (inactive). As to `O=C(Nc1ccc(C(=O)Nc2ccc(C(=O)Nc3ccc(S(=O)(=O)O)c4cc(S(=O)(=O)O)cc(S(=O)(=O)O)c34)cc2)cc1)Nc1ccc(C(=O)Nc2ccc(C(=O)Nc3ccc(S(=O)(=O)O)c4cc(S(=O)(=O)O)cc(S(=O)(=O)O)c34)cc2)cc1`, the AC50 was 31600 nM (active). Same read-out and setting: in the case of `CN(Cc1ccco1)c1cc(-c2cccc(C#N)c2)ncn1` it was 794 nM (active). On to `COc1ccc(CCn2c3c(c(=O)[nH]c2=O)C(NC(=O)c2cccs2)(C(F)(F)F)C(=O)N3)cc1OC` (configuration not stated), for which the “activity, negative = inhibition” value is -9.34% (inactive). On to `COc1ccc(C(=O)N2CCC3(CCCN(Cc4ccccc4OC)C3)CC2)cc1`, for which the “activity, negative = inhibition” value was -16.7% (inactive).

Take `CC(C)C(C(=O)O)N1C(=O)/C(=C/C=C/c2ccco2)SC1=S` (configuration not stated): the “activity, negative = inhibition” value is -22% (inactive). As for `Cc1nc(SCC(=O)Nc2ccc(N3CCOCC3)cc2)nc(C)c1C`, the “activity, negative = inhibition” value was -16.3% (inactive). On to `CC1=C(C(=O)Nc2ccccc2)C(c2ccco2)NC(=S)N1` (configuration not stated), for which the “activity, negative = inhibition” value was -11.4% (inactive).

`CC(=O)N1c2c(cc(Br)cc2S(=O)(=O)NCC2COc3ccccc3O2)CC1C` (configuration not stated): the AC50 is 3160 nM (active). Regarding `O=C(O)c1nnsc1-c1csnn1`, the activity, negative = inhibition was -3.7% [at 11.4 µM] (inactive). As for `N=C(N)N1CCc2ccccc2C1`, the activity, negative = inhibition is -6.45% [at 25.6 µM] (inactive). Consider `CC(C)N(CCNC(=O)C1CCN(S(=O)(=O)N2CCOCC2)CC1)Cc1ccccc1`, for which the “activity, negative = inhibition” value was -8.41% (inactive).

Regarding `C=CC1=C(C(=O)O)N2C(=O)[C@@H](NC(=O)/C(=N\OCC(=O)O)c3csc(N)n3)[C@@H]2SC1`, the activity, negative = inhibition was 1.89% [at 25.6 µM] (inactive). For the compound `c1cncc(-c2nc(NCc3cccs3)c3ccccc3n2)c1`, the AC50 was 316 nM (active).

In the case of `CC1CCCC(NC(=O)C2CCN(S(=O)(=O)N3CCOCC3)CC2)C1C` (configuration not stated), the “activity, negative = inhibition” value was -7.4% (inactive). Regarding `COc1ccc(C(=O)NN)cc1COc1ccc(Br)cc1`, the AC50 was 200 nM (active).
